Bioassay records: PubChem BioAssay, National Center for Advancing Translational Sciences (NCATS)
Hits are enriched below; roughly 21% of the tested compounds scored in any of these assays.
NS1 function inh: influenza NS1 inhibition. Potency, µM (series often up to 46.1 µM), for inactives: top-dose activity, positive = more growth. hit rate 0.4% among 270,000. AID 2326; calls by dose curve; note: potency is the fitted concentration of half-maximal effect; actives are rising curves; nearly all actives have a fitted effect of over 50% in size
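Read-out: OD600 growth recovery of NS1-expressing budding yeast. Cells grown overnight at 30C in -URA glucose medium, washed, resuspended and diluted 1:100 in 2% galactose assay medium, pH 6.0. Same strain lacking NS1 served as positive control.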
Pf growth 96h: inhibits malaria parasite growth, 96 h; P. falciparum luciferase reporter growth, 96 h; Potency, µM (doses to about 28.7 µM), for inactives: top-dose activity change, negative = inhibition, actives largely listed as inhibitors; hit rate 6.9% among 320,000; AID 504834; note: potency is the fitted concentration of half-maximal effect; % is set by controls: 0 for no effect and ±100 for the full control effect
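P. falciparum expressing integrated firefly luciferase grown in erythrocytes (2% hematocrit, 0.05% parasitemia final) with compounds for 96 hours at 37 C, 5% CO2. Growth inhibition read as loss of luminescence after adding luciferase detection reagent.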
Cycloheximide cs: counter-screen for Shiga toxin inhibitors: cycloheximide protein synthesis inhibition. cell reporter, cycloheximide protein synthesis inhibition counterscreen. max response, %. hit rate 12% among 300,000. AID 2314; in the data active = max response mostly above about 13%, no sharp cut-off; inactive = mostly below about 14%; note: read at 38.3 µM for the half of the compounds with a filed dose; 0% is about no effect
Pf growth 48h: P. falciparum growth inhibition at 48 hours (one generation). P. falciparum luciferase growth in erythrocytes, 48 h. Potency, µM (doses to about 28.7 µM), for inactives: at the highest dose activity change, negative = inhibition, actives largely listed as inhibitors. hit rate 5.9% among 310,000. AID 504832; note: potency is the fitted concentration of half-maximal effect; % is set by controls: 0 for no effect and ±100 for the full control effect
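Growth was read as firefly luciferase luminescence after a 48 h, 37 C, 5% CO2 exposure of compounds to reporter-bearing P. falciparum cultures (0.1% parasitemia, 2% hematocrit final) in Albumax-supplemented RPMI 1640.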
Shiga inhibitor: inhibitors of Shiga toxin in Vero cells. inhibition, % at 38.7 µM. Vero cells, Shiga toxin protein synthesis inhibition reporter. hit rate 9.2% among 290,000; in the data active = inhibition mostly above about 28%, no sharp cut-off; inactive = mostly below about 43%; note: 0% is about no effect
Giardia FBPA inh: inhibitors of Giardia lamblia fructose-1,6-bisphosphate aldolase; purified Giardia FBPA; Potency, µM (highest dose often 59.6 µM), for inactives: at the highest dose activity, negative = inhibition, usual class: inhibitors; hit rate 0.71% among 290,000; AID 2451; note: potency is the fitted concentration of half-maximal effect; % is set by controls: 0 for no effect and ±100 for the full control effect; nearly all actives have a fitted effect of over 55% in size
Target sequence (A8B2U2 whole entry, looked up): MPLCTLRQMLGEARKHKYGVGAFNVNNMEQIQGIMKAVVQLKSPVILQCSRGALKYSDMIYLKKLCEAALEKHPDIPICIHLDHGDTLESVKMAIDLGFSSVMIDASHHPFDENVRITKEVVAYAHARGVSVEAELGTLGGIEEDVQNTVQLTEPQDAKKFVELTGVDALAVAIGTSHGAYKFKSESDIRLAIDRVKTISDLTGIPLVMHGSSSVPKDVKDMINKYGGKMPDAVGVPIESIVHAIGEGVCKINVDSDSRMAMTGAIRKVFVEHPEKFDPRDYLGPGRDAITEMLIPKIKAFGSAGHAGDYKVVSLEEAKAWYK
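40 nM FBPA preincubated 10 min at RT with compound (up to 57.5 uM final), then substrate plus GAPDH/TPI/NAD/arsenate coupling and diaphorase/resazurin added. Fluorescence read after 20 min at RT, 525/598 nm.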
The depositor's hits bear a star; i = inactive; ? = inconclusive; / = not tested or not shown; [ ] = remark or other dose. Unless noted, calls come from the whole dose curve; as a rule, active = well fitted curve in the direction sought with a large enough effect; inconclusive = small, poorly fitted or top-dose-only effect, or another doubt; inactive = no such curve, though single readings can be large; an effect the other way counts as inactive or inconclusive.

SMILES | NS1 function inh | Pf growth 96h | Cycloheximide cs | Pf growth 48h | Shiga inhibitor | Giardia FBPA inh
O=C(Cc1cccs1)NCc1cccc(F)c1 | / | -3.0% | 27.5 | 76.3% | 40.5* | 0.3%
CCOC(=O)N1CCC(NC(=O)C2CCN(S(=O)(=O)N3CCCC3)CC2)CC1 | 1.4% | 0.0% | -5.3 | 32.3% | -8.5 | /
Cc1cccc(Oc2cc(NC(=O)Cn3cnc([N+](=O)[O-])n3)cc([N+](=O)[O-])c2)c1 | -9.5% | 117.0% | -0.8 | ? | -5.4 | -12.8%
N=C(N)c1ccc(/C=C\c2ccc(C(=N)N)cc2)cc1 | -47.8% | / | / | / | / | /
c1ccc(OCCSc2nc3ccccc3[nH]2)cc1 | -18.1% | 7.38µM* | 25.7* | ? | 20.8* | 2.9%
O=C(CCCc1ccccc1)NC12CC3CC(CC(C3)C1)C2 | -47.7% | -14.7% | 45.5* | 37.7% | / | -5.3%
Cc1cnc(C(=O)N(CC(C)C)c2c(N)n(CC(C)C)c(=O)[nH]c2=O)cn1 | / | 4.7% | / | -7.9% | / | /
CC(=O)c1cccc(NC(=O)c2cc3ccccn3n2)c1 | -117.5% | ? | 30.2* | / | 34.2 | -8.1%
CCOC(=O)C1(C(C)C)Oc2ccccc2C(c2ccc(OC)cc2)=C1C(=O)OC (stereo not given) | / | / | 4.5 | / | i | -4.7%
CCOCCn1c(=O)c2c(nc3n2CCN3c2ccc(C)c(C)c2)n(C)c1=O | / | 5.9% | / | 8.5% | / | /
O=C(COC(=O)c1ccc(O)cc1)NC1CCCCCC1 | / | 25.8% | / | 7.8% | / | /
CCC(C)(C)c1ccc(OCCCC[n+]2cccc(C)c2C)c(C(C)(C)CC)c1 | -60.6% | 0.37µM* | -2.3 | 0.828µM* | -24.2 | 0.4%
Oc1ccccc1C1C=C(c2ccc3c(c2)OCO3)NC(c2cccc(Br)c2)N1 (stereo not given) | / | / | 28.0* | / | 92.5* | /
Cc1noc(C)c1-c1ccc2ncnc(NC3CCCc4ccccc43)c2c1 (stereo not given) | / | / | -4.3 | / | -2.3 | 1.5%
CN(C)C(=S)c1ccccc1 | -1.1% | 31.1% | 1.9 | 84.6% | 2.2 | -0.2%
O=C(COc1ccc(S(=O)(=O)N2CCCC2)cc1)NCc1ccccn1 | 18.4% | 44.5% | -4.8 | 0.0% | -8.4 | 4.6%
CCNC(=O)NC(=O)C(C)Oc1ccc(Br)cc1Br (stereo not given) | / | ? | 63.5* | 121.4% | 97.9* | -0.5%
COc1cccc2[nH]c3c(N4CCCCC4)ncnc3c12 | -11.6% | 23.4% | 45.5* | ? | 67.3 | -10.5%
CCC(C)(C)c1ccc(OCCCC[n+]2ccc(C)cc2)c(C(C)(C)CC)c1 | / | 3.7µM* | -5.2 | 1.85µM* | -20.9 | -2.6%
COc1ccc(N2CCN(C(=O)Cc3ccc(S(=O)(=O)N4CCOCC4)s3)CC2)cc1 | / | ? | 10.7 | ? | -6.7 | -20.7%
CCn1c(SCC(=O)N2CCCC2)nnc1-c1ccc(S(=O)(=O)N2CCCCCC2)cc1 | -9.5% | ? | 1.7 | 9.28µM* | -7.3 | -10.1%
O=C(CSc1ccccc1)Nc1ccc(-c2nc3ccccc3[nH]2)cc1 | 11.9% | -16.4% | 11.8 | ? | 6.2 | 12.9%
O=C(COc1ccc(Cl)cc1)Nc1cc(NC(=O)COc2ccc(Cl)cc2)cc(C(=O)O)c1 | 9.4% | ? | 0.7 | 20.8% | 2.2 | 12.3%
O=C(Nc1ccccn1)c1ccc(Cl)c([N+](=O)[O-])c1 | -2.7% | 16.2% | 20.0* | 26.3% | 64.3* | -9.7%
C/[N+]([O-])=C\c1cccc(OCCN2CCN(c3ncc(C(F)(F)F)cc3Cl)CC2)c1 | -4.6% | 6.0% | -5.9 | 15.1%[0.00184 µM] | -5.5 | -0.3%
SMILES | NS1 function inh | Pf growth 96h | Cycloheximide cs | Pf growth 48h | Shiga inhibitor | Giardia FBPA inh
CNC(=O)NC(=O)CSc1ccc(S(=O)(=O)N2CCOCC2)cn1 | / | -25.3% | / | -21.1% | / | /
Cc1[nH]cnc1C(=O)N/N=C/c1ccc([N+](=O)[O-])s1 | -3.7% | 1.85µM* | 23.7* | ? | 55.1* | 7.9%
CC(C)CCC(CCNCc1ccccn1)c1ccc(Cl)cc1 (stereo not given) | -3.7% | 3.29µM* | -2.5 | 3.29µM* | -5.5 | 4.3%
CCOC(=O)C1=C(CNCc2ccccc2Cl)NC(=O)NC1c1cccc([N+](=O)[O-])c1 (stereo not given) | / | 0.928µM* | -2.3 | ? | -4.0 | -7.0%
Clc1ccc(OCCN2CCOCC2)cc1Cl | -4.7% | 26.5% | 16.8 | / | 70.2* | -18.7%
Cc1ccc(C(=O)N2CCC(C(=O)NC3CCCCCC3)CC2)cc1 | -5.9% | ? | 27.6* | ? | 55.7 | -10.4%
O=C(NC(=S)Nc1ccc(CN2CCOCC2)cc1)c1ccc(-c2cccc(Cl)c2)o1 | -20.1% | -20.1% | 0.8 | ? | -2.2 | -11.5%
CC(=O)Nc1ccc(NC(=O)C2CCN(C(=O)C3CC(=O)N(c4ccc(C)cc4)C3)CC2)cc1 (stereo not given) | 3.8% | 25.0% | -6.2 | -13.4% | -8.7 | /
Cc1cccc(C(=O)N2CCN(c3ccc([N+](=O)[O-])c(NCc4ccco4)c3)CC2)c1 | 3.5% | 11.7µM* | 0.9 | ? | 15.4 | /
O=C(N/N=C/c1cccnc1)c1ccc([N+](=O)[O-])cc1Cl | 4.5% | 51.5% | 10.4 | 36.4% | 35.0 | -0.5%
Cc1cc(N2CCN(c3ccccc3)CC2)n2c(n1)nc1ccccc12 | -45.8% | ? | -5.9 | 5.86µM* | -19.2 | 14.5%
COc1ccccc1CCCNC(=O)C1CCC(=O)N(CCc2ccc(Cl)cc2)C1 (stereo not given) | -30.1% | ? | 8.1 | -29.9% | -3.1 | 4.9%
CS(=O)(=O)c1cccc(C(=O)Nc2cccc(-c3nc4ccccc4[nH]3)c2)c1 | -8.9% | ? | 1.5 | -15.3% | 16.6 | 3.1%
COC(=O)c1ccc(NC(=O)c2ccc3nccnc3c2)cc1 | -16.8% | 11.6% | 11.3 | 9.0% | 43.0 | -2.4%
Nc1ccc2nc(-c3ccccc3)[nH]c2c1 | -6.3% | / | 35.6* | 123.4% | 126.4* | -12.9%
CC(C(=O)NC1C=CS(=O)(=O)C1)N1C(=O)/C(=C/c2cccc(Cl)c2)SC1=S (stereo not given) | 7.4% | 30.5% | 9.1 | -13.9% | 19.7 | /
COc1ccc(Nc2ccc([N+](=O)[O-])cn2)cc1 | -22.7% | -17.4% | 36.7* | 73.5% | 37.8* | -2.8%
